Inconclusive results are not listed. A number with no mark means an inactive call. The source made the active and inactive calls. The call rests on the fitted dose curve; in most records, active means well fitted inhibition curve with a large enough effect in the signal ratio in the repeat runs; inconclusive means weak or mixed curves, or effect the other way; inactive means flat fitted curve, though single readings scatter; the % refers to the signal ratio.
assay: qHTS assay for small molecule disruptors of the mitochondrial membrane potential (AID 720635); conditions: HepG2 mitochondrial membrane potential, Mito-MPS dye ratio; series mostly up to 83.2 µM; ratio activity, negative = MMP loss: at the top concentration
Excerpt: U.S. Tox21 Program National Center for Advancing Translational Sciences [NCATS] NIH Chemical Genomics Center [NCGC] U.S. Environmental Protection Agency [EPA] National Institutes of Environmental Health Sciences [NIEHS] National Toxicology Program [NTP] U.S. Food and Drug Administration [FDA] Tox21 Assay Overview: Mitochondrial membrane potential (MMP), one of the parameters for mitochondrial function, is generated by mitochondrial electron transport chain that creates an electrochemical gradient by a series of redox reactions. This gradient drives the synthesis of ATP, a crucial molecule for various cellular processes. Measuring MMP in living cells is commonly used to assess the effect of chemicals on mitochondrial function. […] The dye accumulates in the mitochondria of healthy cells as aggregates, with red fluorescence. The mitochondrial potential collapses and the dye can no longer accumulate in the mitochondria and remains in the cytoplasm in monomers, with green fluorescence.
Tox21 Assay Protocol Summary: 2,000 HepG2 cells in 5 uL/well were dispensed into black, clear-bottom 1536-well plates using a Multidrop Combi (Thermo Scientific) dispenser. The assay plates were incubated overnight at 37C to allow cells to attach to the wells, followed by the transfer of 23 nL compound or DMSO vehicle by a pin tool (Kalypsys). The plates were incubated for 1 hr at 37C and 5% CO2, followed by the addition of 5 uL of 2X Mito-MPS dye (BD Biosciences) into each well using Flying Reagent Dispenser (Aurora Discovery) and then following 30 min incubation at 37C. Fluorescence intensity (490nm excitation and 535nm emission for monomers; and 540nm excitation and 590nm emissions for aggregates) was measured using an Envision plate reader.
On the % scale 0 is the no-effect control and ±100 the full control effect; potency means the concentration at half of the fitted maximal effect.

Structure (SMILES) | ratio activity, negative = MMP loss | Potency
CCCCCCCCOCCC#N | 7.85% | 
C=CCCCCCCCCOC(C)=O | 6.16% | 
CCCC(C)C(O)CC (stereo not given) | -7.97% | 
CC(=O)c1c(C)cc(C(C)(C)C)cc1C | -15.7% | 
Nc1cc(S(=O)(=O)O)ccc1O | -11.7% | 
O=Cc1ccc(C(=O)O)cc1 | -10.6% [at 95.3 µM] | 
CC(=O)SCC(CC(=O)c1ccc(C)cc1)C(=O)O (stereo not given) | -14% | 
Cc1ccc(N)nc1 | 21.1% | 
CCCCCC(CC)OC(=O)CCCOc1ccc(Cl)cc1Cl (stereo not given) | -6.48% | 
CCCCN(CCCC)CCCCCCN(CCCC)CCCC | 8.54% | 
CCCC[O][Al]([O]CCCC)[O]CCCC | 12.3% | 
CC/C=C/CCCCCCCCCCOC(C)=O | 23.8% | 
CCOC(=O)CC(C(C)=O)C(C)=O | 21% | 
CCOc1ccccc1OCCN[C@H](C)Cc1ccc(OC)c(S(N)(=O)=O)c1 |  | 24.8 µM (active)
c1coc(Cn2cccc2)c1 | 7.12% | 
CC(CC(=O)Cl)CC(C)(C)C (stereo not given) | 22.2% [at 95.3 µM] | 
OCCC(F)(F)C(F)(F)C(F)(F)C(F)(F)C(F)(F)C(F)(F)F | 17.1% | 
NC[C@H]1O[C@H](O[C@H]2[C@H](O)[C@@H](O[C@H]3O[C@H](CO)[C@@H](O)[C@H](N)[C@H]3O)[C@H](N)C[C@@H]2N)[C@H](N)[C@@H](O)[C@@H]1O |  | inactive
CCCCNCC | 17.4% | 
C=COCCCCO | -16.5% | 

Structure (SMILES) | ratio activity, negative = MMP loss | Potency
C=CCOC(=O)CCCCCCCC | 6.12% [at 95.3 µM] | 
COc1cc(C(=O)NC2CCCNC2)cc(OC)c1OC (stereo not given) | 13.5% | 
CCC(C)c1nccnc1OC (stereo not given) | 3.29% | 
C/C=C/C(=O)CCCC | 15.9% | 
CCCc1ccc(O)c(OC)c1 | 1.82% | 
CC(C)(C)c1ccc(N)cc1 | 14.5% | 
C/C(=N\O)c1ccc(OCC(=O)N2CCCCC2)cc1 | -19.8% | 
CN1CCN(C(=O)C2CCCCC2)CC1 | -12.3% | 
CCCCCCCOC(C)=O | 9.16% | 
COC(=O)c1c(C)cc(O)c(C)c1O |  | 12.2 µM (active)
CCOC(=O)[C@H](CCc1ccccc1)N[C@H]1CS[C@H](c2cccs2)CN(CC(=O)O)C1=O | 15% | 
C=CC(=O)OCCOCCOCC | 20.6% | 
CC(C)(O)c1ccc(C(C)(C)O)cc1 | 15.5% | 
C[C@@H]1CC[C@@]2(OC1)O[C@H]1C[C@H]3[C@@H]4CC[C@H]5C[C@@H](O)CC[C@]5(C)[C@H]4CC(=O)[C@]3(C)[C@H]1[C@@H]2C | 13.3% [at 39.1 µM] | 
C=CC(C)(CCC=C(C)C)OC(=O)C(C)C (stereo not given) | 8.94% | 
C[C@]12C=CC(=O)C=C1[C@@H](F)C[C@@H]1[C@@H]2[C@@H](O)C[C@@]2(C)[C@H]1CC[C@]2(O)C(=O)CO | 13.3% | 
CCCCCCCC(=O)N(C)C | 6.82% | 
COc1cc(OC)cc(OC)c1 | 9.16% | 
COc1ccc2cc(CCC(C)=O)ccc2c1 | -23.5% [at 39.1 µM] | 
CCc1ccc(CC)cc1 | 11.1% [at 95.3 µM] | 
